Assay outcomes deposited in PubChem by The Scripps Research Institute Molecular Screening Center.
GPR151 activ: activators of human GPR151, primary screen, cell-based, PathHunter beta-arrestin, luminescence; G-protein coupled receptor 151 (Homo sapiens), Q8TDV0; PathHunter beta-arrestin GPR151 cells; activation, % at 11.2 µM; 650,000 tested, 1% active; AID 1508602, 2020; in the data active = activation above about 4.9%;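 also: 0% = median of compound wells and 100% = cells with positive control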
TEAD-YAP inh: TEAD-YAP interaction inhibition, primary screen, TEAD-YAP interaction inhibitor project, luminescence, HEK-TIYL cells | TEAD-Gal4/YAP UAS-luciferase luminescence | inhibition, % at 9.12 µM | 640,000 tested, 1.4% active | AID 1259422, 2018; in the data active = inhibition above about 32%;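 also: 0% = median of test compound wells and 100% = reference inhibitor wells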
MITF primary: MITF inhibitors, primary screen, biochemical, AlphaScreen, human | 650,000 tested, 0.91% active | Microphthalmia-associated transcription factor (Homo sapiens), O75030 | inhibition, % at 2.6 µM | AID 1259374, 2018 | AlphaScreen MITF homodimerization, bead proximity signal; in the data active = inhibition above about 50%;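 also: 0% = vehicle wells with protein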
Target sequence (O75030 whole entry, looked up): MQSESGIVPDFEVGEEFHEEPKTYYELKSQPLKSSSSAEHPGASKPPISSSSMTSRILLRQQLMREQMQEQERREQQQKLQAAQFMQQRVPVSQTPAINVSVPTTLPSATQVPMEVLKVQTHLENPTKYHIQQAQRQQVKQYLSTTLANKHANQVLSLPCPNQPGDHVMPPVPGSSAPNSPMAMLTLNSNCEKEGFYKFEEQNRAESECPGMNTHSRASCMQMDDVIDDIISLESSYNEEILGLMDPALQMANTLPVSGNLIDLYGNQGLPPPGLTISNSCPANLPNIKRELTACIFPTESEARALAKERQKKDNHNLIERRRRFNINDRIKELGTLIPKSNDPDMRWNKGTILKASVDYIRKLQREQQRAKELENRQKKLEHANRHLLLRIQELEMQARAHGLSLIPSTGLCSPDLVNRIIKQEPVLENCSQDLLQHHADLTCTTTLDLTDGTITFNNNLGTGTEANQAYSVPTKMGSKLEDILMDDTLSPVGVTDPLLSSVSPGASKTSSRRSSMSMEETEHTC
FBW7 act: FBW7 E3 ligase activators, primary screen, biochemical, AlphaScreen, human. AlphaScreen FBW7–phospho-cyclin E peptide binding, activator screen. normalized activity (activation), % at 26.1 µM. 650,000 tested, 0.13% active. AID 1259310, 2017; in the data active = normalized activity above about 1.9%;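 also: purified mutant Fbw7 with reduced substrate affinity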
MITF confirm: MITF inhibitors, retest of hits, confirmation, biochemical, AlphaScreen, triplicate; shares compounds with MITF primary; AlphaScreen MITF homodimerization, biotin/His-MITF beads; inhibition, % at 2.6 µM; 4,700 tested, 16% active;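 active = inhibition above a cutoff derived from the DMSO control wells, cut at about 28% in these data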;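 also: 0% = MITF dimer wells with DMSO only; inhibitors lower the bead chemiluminescence by keeping MITF from dimerizing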
AS interf ctr: AlphaScreen optical interference compounds, counter-screen for MITF inhibitor project, biochemical, triplicate | shares compounds with MITF primary | LysRS AlphaScreen counterscreen, signal interference | 4,700 tested, 7.6% active | inhibition, % at 2.6 µM;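 active = inhibition above a cutoff derived from the DMSO control wells, cut at about 30% in these data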
* hit, by the source's call; · = no result shown. Compounds with a hit are over-represented: about 3.5% of the library has one in this group of screens.

SMILES | GPR151 activ | TEAD-YAP inh | MITF primary | FBW7 act | MITF confirm | AS interf ctr
O=C1CCCN1CCCn1c(=S)[nH]c2cc3ccccc3cc2c1=O | -0.8 | 0.7 | 65.8* | 0.1 | 0.2 | 16.6
COc1ccc(CN2CCN(Cc3ccccc3OC)CC2)c(OC)c1 | 0.8 | 3.5 | 78.1* | -0.2 | 8.5 | 14.9
CCOC(=O)C1=C(c2ccccc2)N=c2s/c(=C\c3cccs3)c(=O)n2C1c1c(OC)ccc2ccccc12 (stereo not given) | -0.6 | -10.3 | 54.8* | 0.1 | -8.6 | -6.9
CS(=O)(=O)N1CCN(Cc2cccc(Br)c2)CC1 | 0.9 | -11.6 | 62.9* | -0.3 | 13.9 | 15.0
COc1ccc(C2C(=O)N(C3CCCCC3)CC(=O)N2Cc2ccccc2Cl)cc1 (stereo not given) | -1.4 | -2.0 | -0.4 | -0.1 | · | ·
COc1c(C)cc(S(=O)(=O)NCC2(CO)CC2)cc1C | -0.9 | 2.2 | 2.8 | -0.2 | · | ·
c1ccc(Oc2cccc(OCCOCCn3cncn3)c2)cc1 | -2.0 | -10.3 | 72.3* | -0.2 | -4.9 | -9.4
CCOC(=O)c1c(NC(=O)c2nn(C)cc2Cl)sc2c1CCCC2 | -0.6 | 6.9 | 93.1* | 0.4 | 3.0 | -2.5
COc1cc(NC(=O)c2ccc3nc(-c4ccccc4)sc3c2)cc(OC)c1OC | 1.9 | -1.1 | 67.6* | 0.2 | 6.2 | 5.2
CCCCN1C(=O)C2C(C(=O)Nc3ccc(Cl)cc3)C3C=CC2(O3)C1C(=O)NC1CCCC(C)C1C (stereo not given) | -1.7 | -4.5 | 5.7 | 0.2 | · | ·
Cc1cccc(C(=O)N2CCCC(C(=O)Nc3cccc(-c4ccc(F)cc4)c3)C2)n1 (stereo not given) | -0.2 | 15.6 | -12.4 | 0.0 | · | ·
O=[N+]([O-])c1cccc(CN2CCC(N3CCN(c4ccccc4)CC3)CC2)c1 | -0.1 | 1.8 | 74.1* | 0.3 | 1.4 | 3.9
CCOc1cc(CN2CCN(C3CCCCCC3)CC2)ccc1OC | -0.1 | -4.9 | 55.2* | 0.0 | -1.4 | 8.4
CCSCCSc1nc(-c2cccs2)cc(-c2ccccc2)c1C#N | -1.7 | -5.0 | -5.8 | 0.1 | · | ·
COc1cc(C(=O)Nc2sc3c(c2C#N)CCN(C(C)=O)C3)cc(OC)c1OC | -0.6 | 29.2 | 5.7 | 0.1 | · | ·
N#Cc1c(NC(=O)Cc2ccccc2)sc2c1CCCC2 | 2.3 | -11.3 | -7.8 | -0.3 | · | ·
CCOC(=O)c1oc(-c2ccc(F)cc2)nc1C | 4.8 | -5.6 | 67.3* | -0.1 | 14.3 | 16.5
COc1ccc(C2=N/C(=C\c3ccc([N+](=O)[O-])cc3)C(=O)O2)cc1[N+](=O)[O-] | -1.5 | 1.1 | 22.3 | 0.1 | · | ·
CCCCN1COc2c(cc(Cl)c3cccnc23)C1 | 0.4 | 41.4* | 77.8* | -0.4 | 72.6* | 100.3*
CCN1CCN(CC(=O)NCc2ccc(F)cc2)CC1 | 1.8 | 2.6 | 78.7* | -0.1 | 3.3 | 14.0
CCOc1ccc(NC(=O)N2CCCN(Cc3ccccc3F)C2)cc1 | 0.6 | 1.0 | -4.9 | -0.1 | · | ·
CCOc1ccc(-c2nc(-c3ccc([N+](=O)[O-])cc3)no2)cc1OCC | -1.1 | -8.2 | -8.7 | 0.0 | · | ·
O=C(Nc1ccc2oc(-c3cc(Br)ccc3Cl)nc2c1)c1cc(Br)ccc1I | 0.7 | -10.3 | -5.2 | -0.1 | · | ·
Oc1oc(-c2ccccc2)nc1C=Nc1ccccc1Cl | 0.1 | -2.9 | 8.5 | -0.1 | · | ·
CCCCNCCCOc1ccc(OC)cc1 | -0.1 | -5.0 | -3.6 | -0.1 | · | ·
O=C(O)CCN1C(=O)/C(=C\c2cccc(O)c2)SC1=S | -0.9 | 8.3 | 17.9 | -0.2 | · | ·
O=C(CN1CCN(C/C=C/c2ccccc2)CC1)NCc1ccccc1 | 0.0 | 10.3 | 73.5* | -0.2 | 6.3 | -10.6
COc1ccccc1C(=O)NN1C(=O)CCC1=O | -0.3 | -6.2 | -7.5 | 0.1 | · | ·
CC(=O)c1ccc2c(c1)CC(c1nc3ncc(-c4ccnc(N)n4)cc3[nH]1)CO2 (stereo not given) | 2.1 | 10.8 | 50.9* | 0.9 | 22.6 | -11.8
COc1ccc(C2C(C(=O)Nc3ccc(C)cc3)=C(C)Nc3ncnn32)cc1OC (stereo not given) | 0.7 | -10.7 | 69.4* | 0.1 | 7.4 | 12.4
